Structures can show the parent of a compound that is named as a salt.
Test system: HL-1
Assay: relative cell viability (CellTiter-Glo) vs DMSO control (% of DMSO control); higher = more viable cells
Procedure, shortened: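 HL-1 mouse atrial cardiomyocytes were plated in 384-well plates at 1000 cells per well together with compounds at 40, 200, 1000 or 5000 nM in 0.01% DMSO. One day later, cells went to a hypoxic workstation (1% O2) for 48 h, then were reoxygenated for 24 h in a normal incubator, or stayed in normoxia for the same time. Cell viability was read by CellTiter-Glo luminescence and normalised to vehicle-treated control cells.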

[1] = oxygen condition: hypoxia 48 h (1% O2) + reoxygenation 24 h, 40 nM
[2] = oxygen condition: hypoxia 48 h (1% O2) + reoxygenation 24 h, 200 nM
[3] = oxygen condition: hypoxia 48 h (1% O2) + reoxygenation 24 h, 1000 nM
[4] = oxygen condition: hypoxia 48 h (1% O2) + reoxygenation 24 h, 5000 nM
[5] = oxygen condition: normoxia 72 h, 40 nM
[6] = oxygen condition: normoxia 72 h, 200 nM
[7] = oxygen condition: normoxia 72 h, 1000 nM
[8] = oxygen condition: normoxia 72 h, 5000 nM

Structure (SMILES) | relative cell viability [1] | relative cell viability [2] | relative cell viability [3] | relative cell viability [4] | relative cell viability [5] | relative cell viability [6] | relative cell viability [7] | relative cell viability [8]
[I-].[K+] [Potassium iodide] | 103 | 104 | 102 | 108 | 106 | 104 | 106 | 109
CC12CC3CC(C)(C1)CC(N)(C3)C2 [Memantine HCl] | 105 | 105 | 101 | 106 | 94.5 | 101 | 108 | 93.4
Nc1[nH]cnc2ncnc1-2 [Adenine sulfate] | 101 | 101 | 105 | 111 | 113 | 105 | 110 | 113
Nc1nc2n[nH]nc2c(=O)[nH]1 [Azaguanine-8] | 92 | 105 | 102 | 111 | 103 | 102 | 98.7 | 104
COCCCOc1cc(C[C@@H](C[C@H](N)[C@@H](O)C[C@H](C(=O)NCC(C)(C)C(N)=O)C(C)C)C(C)C)ccc1OC [Aliskiren hemifumarate] | 94.1 | 97.2 | 92.3 | 107 | 95.9 | 102 | 101 | 107
O=C(O)C1(C(=O)O)CCC1.[NH2-].[NH2-].[Pt+2] [Carboplatin] | 110 | 109 | 95.3 | 112 | 100 | 106 | 108 | 119
CN[C@H](CC(C)C)C(=O)N[C@H]1C(=O)N[C@@H](CC(N)=O)C(=O)N[C@H]2C(=O)N[C@H]3C(=O)N[C@H](C(=O)N[C@H](C(=O)O)c4cc(O)cc(O)c4-c4cc3ccc4O)[C@H](O)c3ccc(c(Cl)c3)Oc3cc2cc(c3O[C@@H]2O[C@H](CO)[C@@H](O)[C@H](O)[C@H]2O[C@H]2C[C@](C)(N)[C@H](O)[C@H](C)O2)Oc2ccc(cc2Cl)[C@H]1O [Vancomycin HCl] | 105 | 92.7 | 105 | 114 | 106 | 99.4 | 106 | 113
CC1=C(/C=C/C(C)=C/C=C/C(C)=C/C(=O)O)C(C)(C)CCC1 [Tretinoin] | 113 | 109 | 110 | 100 | 112 | 106 | 101 | 121
NC(=O)CC[C@H](N)C(=O)O [L-Glutamine] | 98.4 | 99.1 | 103 | 105 | 102 | 97.4 | 114 | 113
N[C@@H]1CCCCN(c2c(F)cc3c(=O)c(C(=O)O)cn(C4CC4)c3c2Cl)C1 [Besifloxacin HCl] | 96.9 | 99.1 | 96.7 | 101 | 101 | 99.5 | 98.6 | 102
N=C(N)NCCN1CCCCCCC1 [Guanethidine Sulfate] | 101 | 101 | 96.2 | 113 | 103 | 107 | 103 | 116
CN(Cc1cnc2nc(N)nc(N)c2n1)c1ccc(C(=O)N[C@@H](CCC(=O)O)C(=O)O)cc1 [Abitrexate] | 75.8 | 51.7 | 42.5 | 42 | 58.2 | 52.2 | 41.8 | 43.9
Cc1ccc(C(=O)C(C)CN2CCCCC2)cc1 (stereo unspecified) [Tolperisone HCl] | 107 | 107 | 109 | 108 | 107 | 114 | 81.5 | 111
COc1ccccc1OCC(O)CN1CCN(CC(=O)Nc2c(C)cccc2C)CC1 (stereo unspecified) [Ranolazine] | 85 | 102 | 98 | 112 | 105 | 102 | 107 | 118
CCN(CC)CCNC(C(=O)OCCC(C)C)c1ccccc1 (stereo unspecified) [Camylofin Chlorhydrate] | 108 | 103 | 106 | 109 | 101 | 100 | 103 | 110
CN(C)/N=N/c1[nH]cnc1C(N)=O [Dacarbazine] | 97.5 | 107 | 110 | 113 | 105 | 106 | 107 | 113
OCCOCCN1CCN(C2=Nc3ccccc3Sc3ccccc32)CC1 [Quetiapine fumarate] | 98.9 | 104 | 106 | 104 | 103 | 106 | 108 | 108
OC[C@@H](O)[C@@H](O)[C@H](O)[C@H](O)CO [D-Mannitol] | 102 | 86.9 | 113 | 113 | 106 | 98.9 | 108 | 87.3
Cn1c(=O)c2c(ncn2CC2OCCO2)n(C)c1=O [Doxofylline] | 101 | 111 | 122 | 113 | 108 | 111 | 113 | 122
CC(C)NCC(O)COc1ccc(COCCOC(C)C)cc1 (stereo unspecified) [Bisoprolol] | 93.2 | 103 | 87.2 | 101 | 90.8 | 101 | 85.4 | 108
CN(C)CCOc1ccc(/C(=C(/CCCl)c2ccccc2)c2ccccc2)cc1 [Toremifene Citrate] | 104 | 103 | 108 | 108 | 103 | 99.5 | 105 | 108

Structure (SMILES) | relative cell viability [1] | relative cell viability [2] | relative cell viability [3] | relative cell viability [4] | relative cell viability [5] | relative cell viability [6] | relative cell viability [7] | relative cell viability [8]
CCCC(=O)OCOC(=O)C1=C(C)NC(C)=C(C(=O)OC)C1c1cccc(Cl)c1Cl (stereo unspecified) [Cleviprex] | 106 | 90.5 | 93.1 | 98 | 91.9 | 91.8 | 96.5 | 96.4
N[C@@H](Cc1cc(I)c(Oc2ccc(O)c(I)c2)c(I)c1)C(=O)O [Liothyronine Sodium] | 105 | 108 | 111 | 109 | 103 | 102 | 108 | 107
CCOC(=O)[C@H](CCc1ccccc1)N[C@@H](C)C(=O)N1C(=O)N(C)C[C@H]1C(=O)O [Imidapril] | 111 | 103 | 99.3 | 115 | 110 | 103 | 104 | 113
O=C1CN2Cc3c(ccc(Cl)c3Cl)N=C2N1 [Anagrelide HCl] | 97.6 | 98.7 | 97.5 | 108 | 99.8 | 100 | 105 | 111
CC1=C(C(=O)OC(C)C)C(c2cccc([N+](=O)[O-])c2)C(C(=O)OC2CN(C(c3ccccc3)c3ccccc3)C2)=C(N)N1 (stereo unspecified) [Azelnidipine] | 104 | 110 | 106 | 112 | 109 | 110 | 112 | 119
CNC(=C[N+](=O)[O-])NCCSCc1csc(CN(C)C)n1 [Nizatidine] | 108 | 104 | 106 | 95.7 | 115 | 104 | 106 | 85
C[C@@H]1CC(=O)NN=C1c1ccc(NN=C(C#N)C#N)cc1 [Levosimendan] | 101 | 103 | 102 | 108 | 95.9 | 103 | 105 | 103
Nc1c2c(nc3ccccc13)CCCC2 [Tacrine HCl] | 91.7 | 89.5 | 81.2 | 20.3 | 94.1 | 82.5 | 70.4 | 26.4
Nc1ncnc2c1ncn2[C@@H]1O[C@H](CO)[C@@H](O)[C@H]1O [Adenosine] | 104 | 107 | 113 | 108 | 104 | 108 | 111 | 110
CC(=O)OCC(CCn1cnc2cnc(N)nc21)COC(C)=O [Famciclovir] | 101 | 104 | 100 | 113 | 106 | 106 | 105 | 121
CCCS(=O)(=O)Nc1ccc(F)c(C(=O)c2c[nH]c3ncc(-c4ccc(Cl)cc4)cc23)c1F [Vemurafenib] | 102 | 111 | 107 | 111 | 104 | 96.2 | 106 | 118
CO[C@@H]1[C@@H](OC(N)=O)[C@@H](O)[C@H](Oc2ccc3c(O)c(NC(=O)c4ccc(O)c(CC=C(C)C)c4)c(=O)oc3c2C)OC1(C)C [Novobiocin sodium] | 100 | 102 | 102 | 110 | 97.1 | 99.2 | 101 | 113
CC(C)NCC(O)COc1ccc(CCOCC2CC2)cc1 (stereo unspecified) [Betaxolol] | 99.8 | 98.5 | 100 | 101 | 96.4 | 100 | 99.6 | 108
Cc1ccc(C(=O)c2cc(O)c(O)c([N+](=O)[O-])c2)cc1 [Tolcapone] | 101 | 100 | 103 | 116 | 98.4 | 102 | 103 | 113
CCCc1cc(=O)[nH]c(=S)[nH]1 [Propylthiouracil] | 106 | 105 | 107 | 120 | 99.3 | 108 | 107 | 110
NS(=O)(=O)c1cc2c(cc1C(F)(F)F)NC(Cc1ccccc1)NS2(=O)=O (stereo unspecified) [Bendroflumethiazide] | 93.6 | 98.4 | 101 | 106 | 104 | 100 | 105 | 110
CCCCC[C@H](O)/C=C/[C@H]1[C@H](O)CC(=O)[C@@H]1CCCCCCC(=O)O [Alprostadil] | 104 | 106 | 107 | 107 | 108 | 102 | 111 | 101
COc1cccc2c1C(=O)c1c(O)c3c(c(O)c1C2=O)C[C@@](O)(C(=O)CO)C[C@@H]3O[C@H]1C[C@H](N)[C@@H](O)[C@H](C)O1 [Epirubicin Hydrochloride] | 96.8 | 102 | 107 | 91.5 | 93.5 | 97.6 | 91.7 | 96.4
Nc1ncn([C@@H]2O[C@H](CO)[C@@H](O)[C@H]2O)c(=O)n1 [Azacitidine] | 105 | 101 | 102 | 83 | 98.6 | 103 | 90.1 | 84.5
CN1CCC(=C2c3ccccc3C=Cc3ccccc32)CC1 [Cyproheptadine HCl] | 97.1 | 95.8 | 102 | 110 | 100 | 98.1 | 102 | 118
CC(=O)OCC(=O)[C@@]1(O)CC[C@H]2[C@@H]3CCC4=CC(=O)CC[C@]4(C)[C@H]3C(=O)C[C@@]21C [Cortisone acetate] | 99.7 | 98.2 | 98.1 | 108 | 94.7 | 94.2 | 93.2 | 103

From the supplement of paper PMC8371130
